PubChem BioAssay AID624296 (National Center for Advancing Translational Sciences (NCATS), 2012)
In all, about 350,000 compounds went through this assay and about 9,900 (2.8%) were called active. Entries that show only a call come without a potency. About 15% were inconclusive and are not listed. The call rests on the fitted dose curve; in most records, active means well fitted activation curve with a large enough effect; inconclusive means small, poorly fitted or top-dose-only effect; inactive means no such curve, though single readings can be large or run the other way. Only a selection was taken, and actives are over-represented in it overall.

experiment: A quantitative high throughput screen for small molecules that induce DNA re-replication in MCF 10a normal breast cells.; further: nearly all actives have a fitted effect of over 50% in size; details: MCF 10A DNA re-replication, Hoechst nuclear intensity, 48 h; series mostly up to 46.1 µM
Potency means the concentration at half of the fitted maximal effect.

Compound	Potency
COc1ccc(CNC(=O)COC(=O)c2sccc2C)cc1OC	inactive
CSc1ccc(S(=O)(=O)NCC(=O)OCC(=O)NC2(C#N)CCCCC2)cc1[N+](=O)[O-]	inactive
CCOc1ccc2nc(N3CCCN(C(=O)Nc4ccccc4C)CC3)c(C#N)cc2c1	16.4 µM (active)
Cc1ccc(C(=O)NNC(=O)CSc2nnc3ccccn23)cc1	inactive
COc1ccc(NC(=O)C(=O)NCC(=O)Nc2cccc(C(F)(F)F)c2)cc1	inactive
COC(=O)c1cc(C)sc1NC(=O)CC1Nc2ccccc2NC1=O (centres undefined)	inactive
Clc1ccccc1CSc1nnc(-c2ccco2)c(-c2ccco2)n1	18.4 µM (active)
COc1ccc(CN2CN(C(C)C)CSC2=S)cc1	5.17 µM (active)
CCOC(=O)C(NC(=O)CC(C)C)(Nc1sc2c(c1C(N)=O)CCCC2)C(F)(F)F (centres undefined)	inactive
COc1ccccc1CSc1nc2ccccc2[nH]1	8.2 µM (active)
O=C(COC(=O)c1ccccc1O)NCc1ccco1	inactive
Cn1nc(C(=O)OCC(=O)N(Cc2ccccc2)C(C)(C)C)c2ccccc2c1=O	inactive
CN(C)C(=O)CCc1ccc2c3c([nH]c2c1)[C@]1(C)[C@@H](C(=O)N2CCCCC2)C[C@H](CC(=O)NCCC2=CCCCC2)C(=O)N1CC3	inactive
Cc1ccc(C(=O)NNC(=O)c2ccc3c(c2)OCCO3)cc1	inactive
C[C@]12CC[C@H](O)CC1=CCC1C2CC[C@@]2(C)C1CC[C@@H]2NC(=O)CCC(=O)O (some centres undefined)	inactive
CCN(CC)C(=O)c1sc2nc(-c3ccccc3)ccc2c1N	23.1 µM (active)
Nc1ncnc2c1ncn2[C@@H]1O[C@H](CNS(=O)(=O)c2ccc(-c3ccno3)s2)[C@@H](O)[C@H]1O	inactive
Cc1[nH][nH]c(=O)c1C(c1ccc(-c2ccc(Cl)cc2)o1)c1c(C)[nH][nH]c1=O	20.6 µM (active)
CCCCN(C(=O)c1cccc(N2C(=O)c3ccccc3C2=O)c1)c1c(N)n(CCCC)c(=O)[nH]c1=O	inactive
C=CCOC(=O)C1=C[C@@H](c2ccc3c(c2)OCO3)C[C@@H](OCCCCO)O1	inactive
COc1ccccc1Cn1c(=S)[nH]c2cc(C(=O)N3CCN(C)CC3)ccc2c1=O	inactive
O=C(Nc1cc(S(=O)(=O)N2CCCCC2)ccc1Cl)C1COc2ccccc2O1 (centres undefined)	inactive

Compound	Potency
COc1cc2c(cc1OC)CN(C(C)C(=O)Nc1cccc(S(=O)(=O)N3CCOCC3)c1)CC2 (centres undefined)	inactive
CC(C)c1ccc(S(=O)(=O)N2CCN(C(C)C(=O)NC3CCCC3)CC2)cc1 (centres undefined)	inactive
O=C(COC(=O)C1CCCO1)Nc1nc(-c2ccc(F)cc2)cs1 (centres undefined)	inactive
O=C(c1cccnc1)N(Cc1ccccc1)C(=O)c1cccnc1	inactive
Cc1ccc(S(=O)(=O)Nc2ccc(F)c(S(=O)(=O)N3CCOCC3)c2)cc1	inactive
CC(C#N)(NC(=O)CN1CCN(S(=O)(=O)c2cc(C(F)(F)F)ccc2Cl)CC1)C1CC1 (centres undefined)	inactive
O=S(=O)(c1cccs1)N1CCN(CCOc2ccccc2)CC1	inactive
COc1cc2c(cc1OC)C1C(=O)c3cc(OS(C)(=O)=O)c(OC)cc3C1N(C)C2=O (centres undefined)	inactive
Cn1c(=O)c2c(SCC(=O)N3CCOCC3)nc(C3CC3)nc2n(C)c1=O	inactive
CN(C)C(=O)CCc1ccc2c3c([nH]c2c1)[C@]1(CCc2ccccc2)[C@@H](C(=O)N2CCCCC2)C[C@H](CC(=O)NCCC2=CCCCC2)C(=O)N1CC3	inactive
O=C(COC(=O)CNC(=O)C1CCCCC1)NCc1ccccc1	inactive
Cc1nc2sc(C(=O)c3ccccc3)c(N)c2c2c1CCCC2	14.6 µM (active)
O=C(C/C(=N\NC(=O)c1ccccc1Br)C(F)(F)F)c1cccs1	11.6 µM (active)
C[C@@H]1CN([C@@H](C)CO)C(=O)c2cccc(NS(=O)(=O)c3ccc(F)cc3)c2O[C@H]1CN(C)C(=O)NC1CCCCC1	inactive
COc1ccc(C2=NN(C(C)=O)C(c3ccccc3)C2)cc1 (centres undefined)	inactive
COc1cccc(CC(=O)Nc2nc(-c3ccc(OC)c(OC)c3)cs2)c1	inactive
COc1ccc(Cl)cc1C(=O)NNC(=S)NC(=O)/C=C/c1ccco1	inactive
Cc1ccc(NCc2n[nH]c(=S)n2-c2ccccc2)cc1Cl	inactive
CCOC(=O)C1(Cc2cccc(OC)c2)CCN(Cc2csc(C(C)=O)c2)CC1	8.2 µM (active)
COc1ccc(CNc2nnnn2C)cc1	inactive
Cc1cccc(NC(=S)NC(=O)c2ccc(Br)o2)c1	inactive
O=C(NCCC1CCCCN1S(=O)(=O)c1cccs1)C(=O)Nc1ccc(F)cc1F (centres undefined)	11.6 µM (active)

Compound	Potency
CCN(CC)S(=O)(=O)c1ccc(NC(=O)CN(c2cccc(F)c2)S(C)(=O)=O)cc1	inactive
NC(=O)c1c(NC(=O)c2ccccc2)sc2c1CCCC2	18.4 µM (active)
CCc1ccc(CNC(=O)C2CC(=O)N(CCc3ccc(C)cc3)C2)cc1 (centres undefined)	inactive
C#Cc1ccc([C@@H]2C=C(C(=O)O)O[C@H](OCCCCO)C2)cc1	inactive
COc1ccc2nc(N3C(=O)C(O)=C(C(=O)c4ccco4)C3c3ccco3)sc2c1 (centres undefined)	inactive
O=C(NN=Cc1ccc([N+](=O)[O-])cc1)C1CC1	inactive
O=C(COc1ccc(Cl)cc1Cl)N/N=C/c1ccccn1	inactive
CCCOc1ccc(C(=O)CCC(=O)OC(C)C(=O)Nc2ccc(NC(C)=O)cc2)cc1 (centres undefined)	inactive
Cc1cccc(NC(=O)CSc2nc3[nH]ncc3c(=O)[nH]2)c1	inactive
CCC1(C)NC(=O)N(CC(=O)N2CCN(c3cccc(Cl)c3)CC2)C1=O (centres undefined)	inactive
COCc1cc(C)nc2sc(C(=O)NC3CCCCC3)c(N)c12	inactive
COc1cccc(NC(=O)[C@H](Cc2c[nH]c3ccccc23)NC(=O)[C@@H]2Cc3ccccc3CN2)c1	18.4 µM (active)
O=C(Nc1cccc(Br)c1)C1CC(=O)N(C2CCCC2)C1 (centres undefined)	inactive
c1ccc2cc3c(NCCN4CCOCC4)ccnc3cc2c1	4.61 µM (active)
CC1CN(C(=O)c2cc(COc3c(F)cccc3F)on2)CCN1C (centres undefined)	inactive
COc1ccc(NC(=O)c2cccc(NC(=O)c3ccco3)c2)c(OC)c1	inactive
Cc1ccc(C)c(S(=O)(=O)N(C)c2ccc(OC(=O)C3CCN(C(=O)c4ccc(F)cc4)CC3)cc2)c1	inactive
CCOC(=O)C1=CN(Cc2ccc(Br)cc2)S(=O)(=O)N(C)C1C (centres undefined)	inactive
CC1(C)CC(=O)C=C(c2ccc(Cl)c(C(F)(F)F)c2)C1	inactive
CC(=O)Nc1ccc(-c2csc(NC(=O)Nc3ccccc3)n2)cc1	20.6 µM (active)
